{"source": "PubChem BioAssay (NCATS)", "experiment_in_all_cases": "qHTS profiling for inhibitors of Plasmodium falciparum proliferation (AID 504749); further: nearly all actives have a fitted effect of over 60% in size", "conditions_in_all_cases": "P. falciparum in erythrocytes, SYBR Green DNA, 72 h; series mostly up to 28.7 µM", "key": {"CP203": {"system": "CP203", "method_in_brief": "(§1)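 Readout was DNA-dye fluorescence from lysed cultures, ex 485/em 535 nm. Parasitized red cells had grown 72 h with compound; data scaled between 0.29 uM artemisinin and DMSO wells and corrected using vehicle-only plates.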"}, "CP215": {"system": "CP215", "method_in_brief": "as §1"}, "CP217": {"system": "CP217", "method_in_brief": "as §1"}, "CP237": {"system": "CP237", "method_in_brief": "as §1"}, "CP238": {"system": "CP238", "method_in_brief": "as §1"}, "CP247": {"system": "CP247", "method_in_brief": "as §1"}, "CP250": {"system": "CP250", "method_in_brief": "as §1"}, "CP252": {"system": "CP252", "method_in_brief": "as §1"}, "CP256": {"system": "CP256", "method_in_brief": "as §1"}, "CP211": {"system": "CP211", "method_in_brief": "as §1"}}, "note": "Results filed as inconclusive are left out. Entries that show only a call come without a potency. Calls of active or inactive are those of the source. The call rests on the fitted dose curve; in most records, active means well fitted inhibition curve with a large enough effect; inconclusive means small, poorly fitted or top-dose-only effect; inactive means flat fitted curve, though single readings scatter. Potency means the concentration at half of the fitted maximal effect."}
{"smiles": "CCC(=O)O[C@@](Cc1ccccc1)(c1ccccc1)[C@@H](C)CN(C)C", "values": [{"measurement": "Potency", "setting": "CP203", "value": "inactive"}, {"measurement": "Potency", "setting": "CP215", "value": "inactive"}, {"measurement": "Potency", "setting": "CP217", "value": "inactive"}, {"measurement": "Potency", "setting": "CP237", "value": "inactive"}, {"measurement": "Potency", "setting": "CP238", "value": "inactive"}, {"measurement": "Potency", "setting": "CP247", "value": "inactive"}, {"measurement": "Potency", "setting": "CP250", "value": "inactive"}, {"measurement": "Potency", "setting": "CP252", "value": "inactive"}, {"measurement": "Potency", "setting": "CP256", "value": "inactive"}]}
{"smiles": "CCOc1ccc2c3c1O[C@H]1[C@@H](O)C=C[C@H]4[C@@H](C2)N(C)CC[C@@]341", "values": [{"measurement": "Potency", "setting": "CP217", "value": "inactive"}, {"measurement": "Potency", "setting": "CP237", "value": "inactive"}, {"measurement": "Potency", "setting": "CP238", "value": "inactive"}, {"measurement": "Potency", "setting": "CP247", "value": "inactive"}, {"measurement": "Potency", "setting": "CP250", "value": "inactive"}, {"measurement": "Potency", "setting": "CP252", "value": "inactive"}, {"measurement": "Potency", "setting": "CP256", "value": "inactive"}]}
{"smiles": "CCC1C(C)=NN=C(c2ccc(OC)c(OC)c2)c2cc(OC)c(OC)cc21", "note": "(stereo unspecified)", "values": [{"measurement": "Potency", "setting": "CP203", "value": "inactive"}, {"measurement": "Potency", "setting": "CP217", "value": "inactive"}, {"measurement": "Potency", "setting": "CP238", "value": "inactive"}, {"measurement": "Potency", "setting": "CP247", "value": "inactive"}, {"measurement": "Potency", "setting": "CP250", "value": "inactive"}, {"measurement": "Potency", "setting": "CP252", "value": "inactive"}, {"measurement": "Potency", "setting": "CP256", "value": "inactive"}]}
{"smiles": "CN1CCCC(=C(c2cccs2)c2cccs2)C1", "values": [{"measurement": "Potency", "setting": "CP237", "value": "4.47 µM (active)"}, {"measurement": "Potency", "setting": "CP250", "value": "inactive"}, {"measurement": "Potency", "setting": "CP256", "value": "inactive"}]}
{"smiles": "[Cl-].[Cl-].[Hg+2]", "values": [{"measurement": "Potency", "setting": "CP203", "value": "inactive"}, {"measurement": "Potency", "setting": "CP215", "value": "inactive"}, {"measurement": "Potency", "setting": "CP217", "value": "8.91 µM (active)"}, {"measurement": "Potency", "setting": "CP238", "value": "10 µM (active)"}, {"measurement": "Potency", "setting": "CP250", "value": "inactive"}]}
{"smiles": "CC1CCC(C(C)C)C(OC(=O)c2ccccc2N)C1", "note": "(stereo unspecified)", "values": [{"measurement": "Potency", "setting": "CP203", "value": "inactive"}, {"measurement": "Potency", "setting": "CP211", "value": "inactive"}, {"measurement": "Potency", "setting": "CP215", "value": "inactive"}, {"measurement": "Potency", "setting": "CP217", "value": "inactive"}, {"measurement": "Potency", "setting": "CP238", "value": "inactive"}, {"measurement": "Potency", "setting": "CP247", "value": "inactive"}, {"measurement": "Potency", "setting": "CP250", "value": "inactive"}, {"measurement": "Potency", "setting": "CP252", "value": "inactive"}, {"measurement": "Potency", "setting": "CP256", "value": "inactive"}]}
{"smiles": "c1cc2c(c(NC3=NCCN3)c1)CCCC2", "values": [{"measurement": "Potency", "setting": "CP217", "value": "inactive"}, {"measurement": "Potency", "setting": "CP237", "value": "inactive"}, {"measurement": "Potency", "setting": "CP238", "value": "inactive"}, {"measurement": "Potency", "setting": "CP247", "value": "inactive"}, {"measurement": "Potency", "setting": "CP250", "value": "inactive"}, {"measurement": "Potency", "setting": "CP252", "value": "inactive"}, {"measurement": "Potency", "setting": "CP256", "value": "inactive"}]}
{"smiles": "COc1ccc2c(c1OC)C(=O)OC2C1c2cc3c(cc2CCN1C)OCO3", "note": "(stereo unspecified)", "values": [{"measurement": "Potency", "setting": "CP217", "value": "inactive"}, {"measurement": "Potency", "setting": "CP237", "value": "inactive"}, {"measurement": "Potency", "setting": "CP247", "value": "inactive"}, {"measurement": "Potency", "setting": "CP250", "value": "inactive"}, {"measurement": "Potency", "setting": "CP252", "value": "inactive"}, {"measurement": "Potency", "setting": "CP256", "value": "inactive"}]}
{"smiles": "Oc1cccc[c]1[Hg][Cl]", "values": [{"measurement": "Potency", "setting": "CP211", "value": "9.53 µM (active)"}, {"measurement": "Potency", "setting": "CP215", "value": "10.7 µM (active)"}, {"measurement": "Potency", "setting": "CP217", "value": "8.91 µM (active)"}, {"measurement": "Potency", "setting": "CP237", "value": "10 µM (active)"}, {"measurement": "Potency", "setting": "CP238", "value": "11.2 µM (active)"}, {"measurement": "Potency", "setting": "CP247", "value": "8.91 µM (active)"}, {"measurement": "Potency", "setting": "CP252", "value": "12.6 µM (active)"}, {"measurement": "Potency", "setting": "CP256", "value": "11.2 µM (active)"}]}
{"smiles": "C=CCN=C=S", "values": [{"measurement": "Potency", "setting": "CP217", "value": "inactive"}, {"measurement": "Potency", "setting": "CP237", "value": "inactive"}, {"measurement": "Potency", "setting": "CP238", "value": "inactive"}, {"measurement": "Potency", "setting": "CP247", "value": "inactive"}, {"measurement": "Potency", "setting": "CP250", "value": "inactive"}, {"measurement": "Potency", "setting": "CP252", "value": "inactive"}, {"measurement": "Potency", "setting": "CP256", "value": "inactive"}]}
{"smiles": "C=CCN1CC[C@]23c4c5ccc(O)c4O[C@H]2[C@@H](O)C=C[C@H]3[C@H]1C5", "values": [{"measurement": "Potency", "setting": "CP203", "value": "inactive"}, {"measurement": "Potency", "setting": "CP211", "value": "inactive"}, {"measurement": "Potency", "setting": "CP215", "value": "inactive"}, {"measurement": "Potency", "setting": "CP217", "value": "inactive"}, {"measurement": "Potency", "setting": "CP237", "value": "inactive"}, {"measurement": "Potency", "setting": "CP238", "value": "inactive"}, {"measurement": "Potency", "setting": "CP250", "value": "inactive"}, {"measurement": "Potency", "setting": "CP252", "value": "inactive"}, {"measurement": "Potency", "setting": "CP256", "value": "inactive"}]}
{"smiles": "c1csc(C2(N3CCCCC3)CCCCC2)c1", "values": [{"measurement": "Potency", "setting": "CP203", "value": "inactive"}, {"measurement": "Potency", "setting": "CP211", "value": "inactive"}, {"measurement": "Potency", "setting": "CP215", "value": "inactive"}, {"measurement": "Potency", "setting": "CP217", "value": "inactive"}, {"measurement": "Potency", "setting": "CP238", "value": "inactive"}, {"measurement": "Potency", "setting": "CP247", "value": "inactive"}, {"measurement": "Potency", "setting": "CP250", "value": "inactive"}, {"measurement": "Potency", "setting": "CP252", "value": "inactive"}, {"measurement": "Potency", "setting": "CP256", "value": "inactive"}]}
{"smiles": "CN1[C@@H]2CC[C@H]1CC(OC1c3ccccc3CCc3ccccc31)C2", "note": "(stereo partly specified)", "values": [{"measurement": "Potency", "setting": "CP215", "value": "inactive"}, {"measurement": "Potency", "setting": "CP217", "value": "3.16 µM (active)"}, {"measurement": "Potency", "setting": "CP252", "value": "3.16 µM (active)"}, {"measurement": "Potency", "setting": "CP256", "value": "inactive"}]}
{"smiles": "CC12NC(Cc3ccccc31)c1ccccc12", "note": "(stereo unspecified)", "values": [{"measurement": "Potency", "setting": "CP211", "value": "inactive"}, {"measurement": "Potency", "setting": "CP215", "value": "inactive"}, {"measurement": "Potency", "setting": "CP250", "value": "inactive"}]}
{"smiles": "CCNC(C)Cc1cccc(C(F)(F)F)c1", "note": "(stereo unspecified)", "values": [{"measurement": "Potency", "setting": "CP203", "value": "inactive"}, {"measurement": "Potency", "setting": "CP211", "value": "inactive"}, {"measurement": "Potency", "setting": "CP215", "value": "inactive"}, {"measurement": "Potency", "setting": "CP217", "value": "inactive"}, {"measurement": "Potency", "setting": "CP238", "value": "inactive"}, {"measurement": "Potency", "setting": "CP247", "value": "inactive"}, {"measurement": "Potency", "setting": "CP250", "value": "inactive"}, {"measurement": "Potency", "setting": "CP252", "value": "inactive"}, {"measurement": "Potency", "setting": "CP256", "value": "inactive"}]}
{"smiles": "CCCN1CCCC2Cc3[nH]ncc3CC21", "note": "(stereo unspecified)", "values": [{"measurement": "Potency", "setting": "CP217", "value": "inactive"}, {"measurement": "Potency", "setting": "CP237", "value": "inactive"}, {"measurement": "Potency", "setting": "CP238", "value": "inactive"}, {"measurement": "Potency", "setting": "CP247", "value": "inactive"}, {"measurement": "Potency", "setting": "CP250", "value": "inactive"}, {"measurement": "Potency", "setting": "CP252", "value": "inactive"}, {"measurement": "Potency", "setting": "CP256", "value": "inactive"}]}
{"smiles": "C=CCC1(C(C)CCC)C(=O)N=C(S)NC1=O", "note": "(stereo unspecified)", "values": [{"measurement": "Potency", "setting": "CP217", "value": "inactive"}, {"measurement": "Potency", "setting": "CP237", "value": "inactive"}, {"measurement": "Potency", "setting": "CP238", "value": "inactive"}, {"measurement": "Potency", "setting": "CP247", "value": "inactive"}, {"measurement": "Potency", "setting": "CP250", "value": "inactive"}, {"measurement": "Potency", "setting": "CP252", "value": "inactive"}, {"measurement": "Potency", "setting": "CP256", "value": "inactive"}]}
